Key:
Details in all cases: Compound Concentration (nM):1000
[1] = system: MET(Y1235D)
[2] = system: MET
[3] = system: T1, MINK
T1 construct: gene MINK1

[4] = system: T2, MKK7
T2 construct: gene MAP2K7

[5] = system: MKNK1
[6] = system: MKNK2
[7] = system: T3, MLCK
T3 construct: gene MYLK3

[8] = system: T4, MLK1
T4 construct: gene MAP3K9

[9] = system: T5, MLK2
T5 construct: gene MAP3K10

[10] = system: T6, MLK3
T6 construct: gene MAP3K11

[11] = system: T7, MRCKA
T7 construct: gene CDC42BPA

[12] = system: T8, MRCKB
T8 construct: gene CDC42BPB

[13] = system: MST1R
[14] = system: T9, MST1
T9 construct: gene STK4

[15] = system: T10, MST2
T10 construct: gene STK3

[16] = system: T11, MST3
T11 construct: gene STK24

[17] = system: MST4
[18] = system: MTOR
[19] = system: MUSK
[20] = system: MYLK2
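Further: KINOMEscan scanMAX binding as percent activity remaining versus control; lower means stronger binding.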

Compound	Percent Control [1] [%]	Percent Control [2] [%]	Percent Control [3] [%]	Percent Control [4] [%]	Percent Control [5] [%]	Percent Control [6] [%]	Percent Control [7] [%]	Percent Control [8] [%]	Percent Control [9] [%]	Percent Control [10] [%]	Percent Control [11] [%]	Percent Control [12] [%]	Percent Control [13] [%]	Percent Control [14] [%]	Percent Control [15] [%]	Percent Control [16] [%]	Percent Control [17] [%]	Percent Control [18] [%]	Percent Control [19] [%]	Percent Control [20] [%]
CCc1ccc(Oc2nccc(-c3c(-c4ccc(F)cc4)ncn3C3CCNCC3)n2)cc1 [SB-242719]	100	93	36	90	83	100	76	85	100	71	68	17	100	88	66	90	61	89	100	80
CCn1c(-c2nonc2N)nc2c(C#CC(C)(C)O)nc(OCCNC)cc21.Cl [GSK949675]	100	97	100	100	98	100	100	100	100	100	100	100	100	100	100	100	100	85	100	98
NS(=O)(=O)c1ccc(Nc2ncc(-c3ccccc3)o2)cc1 [GW572399X]	100	100	40	100	39	53	100	100	100	100	100	100	100	100	100	100	65	88	100	100
CC(C)COC(=O)c1ccc2c(c1)/C(=C/Nc1ccc(S(N)(=O)=O)cc1)C(=O)N2 [GW416981X]	94	100	37	100	100	100	100	100	96	100	100	100	100	100	1.1	98	31	100	100	100
COc1cc2ncnc(Nc3ccc4c(cnn4Cc4ccccc4)c3)c2cc1OC.Cl [GW282449A]	100	100	87	100	100	76	100	100	100	100	100	100	100	100	100	100	94	100	100	100
COc1cc(/C=N/Nc2ncnc3[nH]ncc23)ccc1O [GW578748X]	83	100	39	100	78	38	90	66	51	43	100	100	100	100	86	93	20	96	100	81
COc1cccc(-c2c[nH]c3c(N/N=C/c4ccncc4)ncnc23)c1 [GW814408X]	75	64	33	100	57	30	95	61	76	73	100	100	88	100	100	74	21	100	100	68
CN(C)CCNC(=O)Nc1ccc(N(C)c2ccnc(Nc3ccc(CS(C)(=O)=O)cc3)n2)cc1.Cl [GW830900A]	57	21	59	100	100	53	100	97	99	100	95	96	100	100	100	91	66	97	78	100
COc1cc(C=NNc2ncnc3c2cnn3-c2ccccc2)ccc1O [GW513184X]	57	36	48	100	100	50	98	48	83	50	100	100	29	100	94	100	58	93	100	43
COc1cccc(-n2ncc3c(N/N=C/c4ccncc4)ncnc32)c1 [GW784752X]	94	91	67	100	47	59	98	100	73	100	100	100	100	100	100	93	74	100	100	91
COc1cc(N2CCN(C(C)C)CC2)ccc1Nc1nc(Nc2ccc(F)cc2C(=O)NC[C@@H](O)CO)c2cc[nH]c2n1 [GSK1392956A]	100	100	80	100	61	97	96	100	100	100	100	100	100	100	92	90	94	100	100	100
CN1CCN(C(=O)c2ccc(NC(=O)Nc3ccc(N(C)c4ccnc(Nc5ccc(CS(C)(=O)=O)cc5)n4)cc3)cc2)CC1.Cl [GW830263A]	4.4	8.8	18	95	65	4.2	86	86	82	91	89	86	41	96	16	47	11	100	11	36
O=C1Nc2ccc(C(=O)c3ccco3)cc2C1=Cc1cc(Cl)c(O)c(Cl)c1 [GW406108X]	100	67	13	78	72	89	100	97	100	95	100	100	100	93	0	86	79	100	100	100
CC1=C(C(=O)Nc2ccc3[nH]ncc3c2)C(c2ccc3ccccc3c2)CC(=O)N1 (stereo not shown) [GSK270822A]	87	47	87	75	75	73	92	68	100	76	100	85	46	93	73	90	53	100	95	100
COc1ccc2c(-c3ccnc(Nc4cccc(OC(F)(F)F)c4)n3)cnn2n1 [GW810372X]	100	100	93	100	73	100	100	100	74	100	100	99	100	100	100	98	60	100	100	100
Cl.O=C(Nc1ccc(Oc2ccc3[nH]c(NC(=O)c4ccco4)nc3c2)cc1)Nc1cc(C(F)(F)F)ccc1F [GW683134A]	6.6	17	99	100	48	12	100	64	82	67	94	89	100	100	100	100	87	100	5.6	38
Cl.O=S1CCN(Cc2ccc(-c3ccc4ncnc(Nc5ccc(OCc6ccccc6)c(F)c5)c4c3)o2)CC1 [GW576924A]	100	100	89	51	82	100	100	100	100	100	100	100	100	100	100	100	100	100	100	100
Cl.c1ccc(Cc2nc3ccc(Nc4ncnc5ccccc45)cc3[nH]2)cc1 [GR269666A]	91	100	92	100	86	100	100	100	100	91	100	100	100	100	100	100	100	100	100	100
Cc1cc(O)cc(C)c1/C=C/c1cncc(C(N)=O)c1 [GW435821X]	100	100	87	100	69	31	100	100	56	100	100	100	100	100	100	100	69	100	100	100
NS(=O)(=O)c1ccc(N/N=C2\C(=O)Nc3ccc(-c4cnco4)cc32)cc1 [GW276655]	100	94	3.8	93	93	71	19	73	64	96	100	98	92	100	40	77	53	100	100	73

Reference: paper PMC7826789 (International Journal of Molecular Sciences, 2021)
